PubChem BioAssay (NCATS)
Records with an inconclusive call do not appear. Activity calls are given as the source filed them. Calls come from the whole dose curve; as a rule, active = well fitted inhibition curve with a large enough effect; inconclusive = small, poorly fitted or top-dose-only effect; inactive = flat fitted curve, though single readings scatter.

System: KB-3-1
Assay: Cytotoxic Profiling of Annotated Libraries Using Quantitative High-Throughput Screening (AID 1296008); note: nearly all actives have a fitted effect of over 60% in size
Conditions: Five cell lines viability, CellTiter-Glo ATP luminescence, 48-72 h; max response: stronger effect = lower value
How it was run: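 Cytotoxicity was measured as CellTiter-Glo ATP luminescence, read after 10 min at room temperature. Compound treatment of the cells lasted 48 or 72 hr at 37 degrees Celsius in a qHTS format.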
% is set by controls: 0 for no effect and ±100 for the full control effect; potency is the fitted concentration of half-maximal effect.

| Structure (SMILES) | Potency | max response | outcome |
| --- | --- | --- | --- |
| COc1cc(Br)c(Nc2nc(-c3c(C)nc4ncccn34)cs2)c(Br)c1 | 2310 nM (active) | – | – |
| CC(=O)OC12COC1CC(O)C1(C)C(=O)C(O)C3=C(C)C(OC(=O)C(O)C(NC(=O)OC(C)(C)C)c4ccccc4)CC(O)(C(OC(=O)c4ccccc4)C21)C3(C)C (centres undefined) | 1.8 nM (active) | – | – |
| Nc1nc2c(ncn2[C@@H]2O[C@H](CO)[C@@H](O)[C@H]2O)c(=O)[nH]1 | – | 4.1% (inactive) | – |
| C[C@@H]1C[C@H]2O[C@@H]2/C=C\C=C\C(=O)Cc2c(Cl)c(O)cc(O)c2C(=O)O1 | 1100 nM (active) | – | – |
| N[C@@]1(C(=O)O)CC[C@H]2[C@H](C(=O)O)[C@H]21 | – | 2.99% (inactive) | – |
| O=C1OCc2cc3cccc(O[C@@H]4O[C@H](CO)[C@@H](O)[C@H](O)[C@H]4O)c3c(O)c21 | – | – | inactive |
| CCCC1(c2ccccc2)NC(=O)N(CC(=O)N(C)Cc2c(F)cccc2Cl)C1=O (centres undefined) | – | -1.57% (inactive) | – |
| CC/C=C\C/C=C\C/C=C\CCCCCCCC(=O)OCC(O)COC1OC(CO)C(O)C(O)C1O (centres undefined) | – | – | inactive |
| CCCCc1nc2cc(/C=C/C(=O)NO)ccc2n1CCN(CC)CC | 1460 nM (active) | – | – |
| COc1ccc(Cl)c(Nc2nc3ccccc3nc2NS(=O)(=O)c2cccc(NC(=O)C(C)(C)N)c2)c1 | – | -5.68% (inactive) | – |
| Cc1cc(-c2cc(O)ccc2Cl)cc2nnc(Nc3ccc(OCCN4CCCC4)cc3)nc12 | 4610 nM (active) | – | – |
| C[S+](CC[C@H](N)C(=O)[O-])C[C@H]1O[C@@H](n2cnc3c(N)ncnc32)[C@H](O)[C@@H]1O (some centres undefined) | – | 3.65% (inactive) | – |
| COC(=O)C[C@H]1C(C)(C)[C@H](OC(=O)C(C)C)[C@@]2(O)C(=O)[C@]1(C)C1CC[C@]3(C)C(CC(=O)O[C@H]3c3ccoc3)[C@]13O[C@@H]32 (some centres undefined) | – | 8.04% (inactive) | – |
| c1cc(OCCCN2CCCCC2)ccc1CN1CCCCC1 | – | -5.63% (inactive) | – |
| Cc1[nH]nc(C(F)(F)F)c1Cc1sc2c(c1C(=O)N1C[C@](C)(O)CO1)c(=O)n(C)c(=O)n2C(C)C | – | 1.3% (inactive) | – |
| Cc1[nH]c2ccccc2c1CCNC(=O)c1ccccc1F | – | 3.4% (inactive) | – |
| CC(C)/C=C1\NC(=O)C(C(C)C)n2c1nc1c(c2=O)C=CC=CO1 (centres undefined) | – | 4.42% (inactive) | – |
| CC1(C)CC[C@]2(C(=O)O[C@@H]3O[C@H](CO)[C@@H](O)[C@H](O)[C@H]3O)CC[C@]3(C)C(=CCC4[C@@]5(C)CC[C@H](O[C@@H]6O[C@H](C(=O)O)[C@@H](O)[C@H](O[C@@H]7O[C@H](CO)[C@H](O)[C@H](O)[C@H]7O)[C@H]6O)C(C)(C)C5CC[C@]43C)C2C1 (some centres undefined) | – | 3.29% (inactive) | – |
| COc1cc2c(cc1OC)N1C(=O)C[C@]34C=CCN5CC[C@@H]2[C@@H](CC3)[C@]514 | – | 7.8% (inactive) | – |
| CC(=O)O[C@H]1C[C@@]2(C)[C@@H](CC[C@H]3[C@@]4(C)C=CC(=O)[C@@H](C)[C@@H]4[C@H](O)C(=O)[C@@]32C)/C1=C(/CCC=C(C)C)C(=O)O | – | 4.45% (inactive) | – |

| Structure (SMILES) | Potency | max response | outcome |
| --- | --- | --- | --- |
| C[C@H](Oc1ccc(S(C)(=O)=O)cc1C(=O)N1CCN(c2ncc(C(F)(F)F)cc2F)CC1)C(F)(F)F | – | 4.57% (inactive) | – |
| C/C(=C\CCC(C)CCO)C(=O)O[C@@H]1[C@@H](O)[C@H](OC2OC=C(C(=O)O)C3CCC(C)(O)C23)O[C@H](CO)[C@H]1O (some centres undefined) | – | – | inactive |
| CC(=O)c1ccc(O[C@@H]2O[C@H](CO)[C@@H](O)[C@H](O)[C@H]2O)cc1 | – | 2.85% (inactive) | – |
| CC1OC(O[C@H]2CC[C@@]3(C)C(CC[C@]4(C)C3CC=C3C5CC(C)(C)CC[C@]5(C(=O)OC5OC(CO)C(OC6OC(COC7OCC(O)C(O)C7O)C(O)C(O)C6O)C(O)C5O)CC[C@]34C)C2(C)C)C(O)C(O)C1OC1OCC(OC2OCC(O)C(O)C2O)C(O)C1O (some centres undefined) | – | – | inactive |
| CC(=O)O[C@@H]1C[C@H](O)[C@@]23CO[C@H](O)[C@]1(C)C2C[C@@H](O)[C@]1(C)C3C(=O)[C@H](OC(C)=O)[C@@]2(C)[C@H](c3ccoc3)C[C@H]3O[C@]321 (some centres undefined) | 137 nM (active) | – | – |
| CCC(C)C(=O)O[C@H]1CCC=C2C=C[C@H](C)[C@H](CC[C@@H](O)C[C@@H](O)CC(=O)O)[C@H]21 (some centres undefined) | – | 7.29% (inactive) | – |
| CC(C)C[C@H](CC(=O)NO)C(=O)N[C@@H](Cc1ccc2ccccc2c1)C(=O)N[C@@H](C)C(=O)NCCN | – | 7.03% (inactive) | – |
| CCNC(=O)Nc1ccc(-c2nc3c(c(N4CCOC[C@@H]4C)n2)CCN(c2ncccn2)C3)cc1 | 291 nM (active) | – | – |
| CS(=O)(=O)c1ccc([C@H](CC2CCCC2)C(=O)Nc2nccs2)cc1 | – | – | inactive |
| CNC(=S)NS(=O)(=O)c1cc(CCNC(=O)c2cc(Cl)ccc2OC)ccc1OC | – | -4.17% (inactive) | – |
| CC(C)=CCC[C@](C)(O[C@@H]1O[C@H](CO)[C@@H](O)[C@H](O)[C@H]1O)[C@H]1CC[C@]2(C)[C@@H]1[C@H](O)CC1[C@@]3(C)CC[C@H](O)C(C)(C)C3[C@@H](O[C@@H]3O[C@H](CO)[C@@H](O)[C@H](O)[C@H]3O[C@@H]3OC[C@@H](O)[C@H](O)[C@H]3O)C[C@]12C (some centres undefined) | – | -9.18% (inactive) | – |
| OC[C@H]1O[C@@H](Oc2cc(O)c3c(c2)O[C@@H](c2ccc(O)cc2)[C@H](O)C3)[C@H](O)[C@@H](O)[C@@H]1O | – | – | inactive |
| COc1c2ccoc2cc2oc(CO[C@@H]3O[C@H](CO)[C@@H](O)[C@H](O)[C@H]3O)cc(=O)c12 | – | -1.43% (inactive) | – |
| C[C@H](NC(=O)CCc1nc2ccccc2c(=O)[nH]1)c1ccccc1 | – | -7.76% (inactive) | – |
| COc1cc(C2c3cc4c(c(O)c3CC(CO)C2C(=O)O)OCO4)cc(OC)c1O (centres undefined) | 2000 nM (active) | – | – |
| CC(C)Oc1ccc(C(=O)NC(CNC(=O)CN(C)C)Cc2ccc(-c3cn4cccc(C(C)O)c4n3)cc2)cc1Cl (centres undefined) | 146 nM (active) | – | – |
| CCN1CCN(Cc2ccc(NC(=O)Nc3ccc(Oc4cc(NC)ncn4)cc3)cc2C(F)(F)F)CC1 | 6510 nM (active) | – | – |
| O=C(O)c1ccc(CN2CCC(CN[C@@H]3C[C@H]3c3ccccc3)CC2)cc1 | – | 6.54% (inactive) | – |
| COC(=O)N(C)c1c(N)nc(-c2nn(Cc3ccccc3F)c3ncccc23)nc1N | – | 0.515% (inactive) | – |
